# From the supplement of paper PMC6555819
# Test system: PPARg DBDmut:RXRa IVT, anti-PPARg (DBD mutation: PPARg1 K132A/R137A, NR concentration 270 nM, RXRa partner concentration 90 nM)
# Assay: PBM binding z-score (relative to random genomic background probes); higher = stronger binding; sequences stand for … in GC…GCGATTGACAGCGTAGAATGAAGG
# In short: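 Probes were double-stranded and carried 34-nt variable regions with direct-repeat seeds, single-nucleotide variants, half-site ablations and random human genomic background sequences, printed on custom Agilent 4×180K protein-binding microarrays. Arrays were incubated 1 h with ligand-free nuclear receptor dimers in PBS pH 7.4, 2% milk, 0.02% Triton X-100, 1 mM DTT, 0.2 mg/mL BSA and 0.4 mg/ml salmon testes DNA. Antibodies against each partner (one per run) detected binding, and scanned fluorescence was regression-normalized. Binding z-scores use the random background probes as reference.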
row,Sequence,PBM binding z-score
1,TCAATGAGGTTAAAGATCAGGGAACGTGGCGTCG,0.383
2,TAGCTTAGGTCATTGGGCCAGTATAGTACGCATC,0.561
3,GGAACCAGGGCAAGTTGATAGCAGAGTTTGATGG,0.246
4,TTACCAAGATGAAGGTCGTTGATCCCTCTGTAGA,0.286
5,TCTTGTAGATCAAGCAGGTTAAGAACGCCTGAGT,-0.194
6,TGAATGAGGTTAAAGATCAGGGCACGTGGCGTCG,1.31
7,ATCTCTAGGTAAGACTCCGTTCAGTGAAGAACGC,0.571
8,CCAGACAGGTAAAAGGTAACTCAGTCTGGTACGC,-0.535
9,TCATATAGGTAAAAGGTGAAATTCGGTGTGGTAA,2.68
10,GGAACGAGGACAAGTTGATAGCAGAGTTTGATGG,-0.104
11,TCGAGTAGGTTTGTCGGGGCATTCAGCCAACATA,-1.6
12,GATACAGGGTCAGCTAGAGGCCAGAGTGTGGAAA,-0.57
13,TAGCCAAGGTCATGGGCCAGTATACCACGCGAAC,0.971
14,GCTAGTTGGTGAGTAAAAGGTCACACACCGGTCG,0.00849
15,CCTACTGGGCCATCAGATCATTGATATCAACGTT,0.261
16,TAGCCTAGGTCATCCGGGCCAGTATAGTGTCGGC,0.0914
17,CGTCCAAGGTCAAAGGACAGTGAAGAGATGACGG,1.49
18,TCACGGAGGACACGAAAGGTCAGAGCTCGACATC,-0.581
19,AATGCAGGGTCACTAGGCCAGAGTAGGTACGAAT,1.45
20,CGAACTAGGTCATTGGCAGGACAGTGAATAGTAA,3.04

row,Sequence,PBM binding z-score
1,TCATATAGGTAATACAGGTGAAGGTCGGCATCTA,1.2
2,AGAATGAGGTTAAGATCAGTGAAACAGAATACAT,1.66
3,TGAATGAGGTTATAAGATCAGGCAACGTTGCAAA,1.1
4,CGAACGAGGGCATGAGTTGACAGCAAATGCCGAT,-0.484
5,CGAACTGGGTCATTGACAGGACAGTGAATAGTAA,1.06
6,GCTGCTAGGCCAACTGATGGTCAGCTAAAGCTCG,-1.27
7,TCTAGTTGGTCACGGAGGTCACACACGACGGGTA,1.49
8,CGTCCAAGGTCAATGCTAGGACAGTGAAAGCATT,-0.452
9,CAAACTAGGTCAGAACAGGACAGTGAAGGATGAT,4.2
10,ATCTCTAGGAAACAAGTTCAGTGAAAGAGAGGAC,0.113
11,AGTCAAAGTTCATCTAGGTAACTTAAGATATGCT,1.87
12,TCTAGTTGGTCACGGAGGTCACCCACGACGGGTA,1.19
13,CAAACTAGGTCACGAAAGGTCAATGTCGAATGAC,5.05
14,ATAGACAGGTGAGTGAAGGTAACTCAGCTGGACG,0.246
15,CCCACTGGGCCAAGGTCATTGATCAGTCAAAGCA,-0.866
16,ATATGTAGGTTGTCGGGTCATTCAGTTTGCGCAT,1.87
17,ACTAGCAGGCCAAGTTTGGGTCACTTAAACAAAG,-0.398
18,GGAACGAGGGCAAGTTGATAGCAGAGTTTGATGG,-0.0364
19,GCGACTGGAGCATCAGCAGGTTACCATAACTTAA,-1.51
20,AATACAGGGTCACAAGGCCAGAGTAGGTACGAAT,1.96
